The source of these data is PubChem BioAssay.

The test system of experiment [1] is Human papillomavirus type 1a protein E7 (residues 44-93). In words: small molecules binding HPV E7 44-93 – biochemical, small-molecule microarray, residues 44-93, 635 nm fluorescence, primary screen (AID 1108).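 Further: E7 fragment applied at 1 µg/mL in TBST for 1 h at 4 C; score combines spot fluorescence with its signal to noise ratio.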 Particulars: fluorescence 635 nm, higher = more signal.
Experiment [2] can be described thus: hepatitis C replication reporter changes, two-sided – Huh7 cells, luciferase reporter, HCV replication inhibitor project, primary screen (AID 1109).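 Further: huh7 hepatoma cells harbouring a luciferase neomycin HCV replicon reporter; luciferase luminescence as measure of HCV replicon replication; test concentration not given here.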 Particulars: Huh7 HCV replicon luciferase reporter, 48 h; higher = more signal.
Experiment [3] has as its target Left-right determination factor 2 (Homo sapiens) (UniProt O00292). In words: small molecules binding LEFTY2 protein – biochemical, small-molecule microarray, 635 nm fluorescence scan, primary screen (AID 1110). The note with it: higher = more signal.
Experiment [4] concerns the target Calmodulin-1 (Homo sapiens) (UniProt P0DP23). In words: small molecules binding calmodulin-1 with EGTA – biochemical, small-molecule microarray, Cy5-labelled CALM1, profiling panel (AID 1111).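 Further: labelled calmodulin applied in Tris saline Tween buffer holding calcium plus EGTA and DTT.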 The note with it: Cy5-CALM1 binding fluorescence, higher = more signal.
Experiment [5] has the same target. In words: small molecules binding Ca-loaded calmodulin-1 – biochemical, small-molecule microarray, Cy5-labelled CALM1, plus calcium, artefact control for SMM control-protein annotation, profiling panel (AID 1112).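 Further: score merges spot fluorescence with signal to noise from triplicate slides.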 The note with it: Cy5-CALM1 binding fluorescence, higher = more signal.
The nature of experiment [6]: probe aWnt5a binding to arrayed compounds – biochemical, biotinylated probe, 635/667 nm fluorescence, primary screen (AID 1113).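 Further: score merges 667 nm fluorescence intensity with signal-to-noise per printed feature.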 Particulars: small-molecule microarray, higher = more signal.
Experiment [7] is described as follows: probe aShh binding to arrayed compounds – biochemical, biotinylated probe, 635/667 nm fluorescence, primary screen (AID 1114).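 Further: probe is biotin-labelled aShh protein from a stem cell growth factor screen; measures binding of labelled protein to compounds printed on the slide; score merges feature fluorescence at 667 nm with signal-to-noise.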 The note with it: small-molecule microarray, higher = more signal.
A short description of experiment [8]: probe aNog binding to arrayed compounds – biochemical, biotinylated probe, 635/667 nm fluorescence, primary screen (AID 1115).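 Further: probe is biotinylated aNog protein used at 0.15 µg/mL for 1 h at 4 C; z-score combines 667 nm fluorescence of each spot with its signal to noise.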 The note with it: small-molecule microarray, higher = more signal.
The target of experiment [9] is Torsin-1A-interacting protein 1 (Homo sapiens) (UniProt Q5JTV8). In words: compound microarray binding of lysate hLAP1 – cell lysate, small-molecule microarray, COS7 lysate, 635/667 nm fluorescence, primary screen (AID 1116). The note with it: 635 nm fluorescence, higher = more signal.
Sequence of Torsin-1A-interacting protein 1 (Homo sapiens) (Q5JTV8 whole entry, looked up): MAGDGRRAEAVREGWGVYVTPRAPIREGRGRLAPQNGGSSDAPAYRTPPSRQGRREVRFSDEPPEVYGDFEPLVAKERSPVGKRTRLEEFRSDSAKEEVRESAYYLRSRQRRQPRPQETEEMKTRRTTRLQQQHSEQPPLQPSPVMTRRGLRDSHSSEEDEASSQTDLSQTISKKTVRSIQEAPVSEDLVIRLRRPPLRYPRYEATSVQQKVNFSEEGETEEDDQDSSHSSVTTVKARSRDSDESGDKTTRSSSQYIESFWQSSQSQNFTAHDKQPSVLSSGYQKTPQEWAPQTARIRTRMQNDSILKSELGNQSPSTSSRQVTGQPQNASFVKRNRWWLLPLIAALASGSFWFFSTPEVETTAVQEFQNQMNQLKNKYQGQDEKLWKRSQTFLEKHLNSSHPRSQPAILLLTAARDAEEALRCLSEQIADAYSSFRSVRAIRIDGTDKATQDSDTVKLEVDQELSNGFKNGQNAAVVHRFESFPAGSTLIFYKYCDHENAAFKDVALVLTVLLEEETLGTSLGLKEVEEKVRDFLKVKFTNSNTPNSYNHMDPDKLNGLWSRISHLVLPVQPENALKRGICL
The target in experiment [10] is Alpha-bungarotoxin (Bungarus multicinctus) (UniProt P60615). In words: compounds binding labelled alpha-BTX control protein – biochemical, small-molecule microarray, Alexa647 label, 635/667 nm fluorescence, artefact control for SMM control protein annotation, profiling panel (AID 1117). Particulars: alpha-BTX-A647 binding fluorescence, higher = more signal.
Sequence of Alpha-bungarotoxin (Bungarus multicinctus) (P60615 whole entry, looked up): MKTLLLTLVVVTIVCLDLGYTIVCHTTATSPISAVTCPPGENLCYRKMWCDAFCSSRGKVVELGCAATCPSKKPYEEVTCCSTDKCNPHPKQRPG

Structures are written as SMILES.

Sequence of Left-right determination factor 2 (Homo sapiens) (O00292 whole entry, looked up): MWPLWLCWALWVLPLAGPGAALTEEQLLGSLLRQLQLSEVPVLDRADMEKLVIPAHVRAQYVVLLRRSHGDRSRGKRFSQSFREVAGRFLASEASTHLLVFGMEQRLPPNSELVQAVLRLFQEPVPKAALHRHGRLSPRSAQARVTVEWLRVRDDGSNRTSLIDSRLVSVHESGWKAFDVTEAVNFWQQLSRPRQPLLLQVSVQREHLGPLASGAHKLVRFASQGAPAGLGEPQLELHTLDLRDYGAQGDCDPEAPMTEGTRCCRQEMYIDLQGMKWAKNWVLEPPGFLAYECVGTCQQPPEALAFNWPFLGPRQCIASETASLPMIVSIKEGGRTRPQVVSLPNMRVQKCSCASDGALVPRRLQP

For `C=CC1=C[C@H](O)[C@@H]2O[C@@H]2C12OCCCO2`, the composite z-score in experiment [1] was 0.304; in [3] it was 0.152; in experiment [4], -0.396; in [5] it was -1.05; in experiment [6], -0.105; in experiment [7], -0.381. For the same compound, the composite z-score in [8] is -0.165; in [9], 0.169; in experiment [10], 0.43. The z-score in [2] is -0.876.

`CCOC(=O)[C@H](CC(C)C)NC(=O)CCC1CC(OC(=O)NCc2cccc3ccccc23)CC2(CCCC(COC(=O)NCCc3ccc(Cl)cc3)O2)O1` (stereo not given in full): the composite z-score was 0.529 in experiment [1]; 0.486 in experiment [3]; 0.0203 in experiment [4]; -0.117 in [5]; -0.191 in experiment [6]; -0.473 in experiment [7]. Further, the values for the composite z-score in [8], in experiment [9] and in experiment [10] were -0.114, 0.161 and 0.557, respectively. Further, in experiment [2], the z-score is -0.707.

Consider `CCOC(=O)[C@H](Cc1ccccc1)NC(=O)CCC1CC(OC(=O)NCCc2ccc(F)cc2)CC2(CCCC(COC(=O)NCCOC)O2)O1` (stereo not given in full), for which the composite z-score in experiment [1] is 1.4; in [3] it was 0.529; in experiment [4], 0.276; in experiment [5], -0.109; in experiment [6] it was -0.116; in experiment [7] it was 0.131. In addition, the results for the composite z-score in experiment [8], in experiment [9] and in [10] were 0.0853, 0.979 and 0.574, respectively. Further, the z-score in [2] worked out at 0.686.

Turning to `COCCNC(=O)OCC1CCCC2(CC(OC(=O)NCc3ccc4c(c3)OCO4)CC(CCC(=O)N[C@@H](C)C(=O)OC)O2)O1` (stereo not given in full), the composite z-score in [1] is 0.953; in experiment [3], 0.65; in experiment [4], 0.332; in [5] it was -0.431; in experiment [6], -0.0819; in [7] it was -0.0553. Moreover, the composite z-score is -0.0645 in [8], 0.376 in [9] and 0.804 in experiment [10]. In experiment [2], this compound had a z-score of -1.26.

`O=C1C2=CC[C@H]3C(=O)N(c4cccc(Oc5ccccc5)c4)C(=O)[C@H]3[C@H]2[C@H](O)[C@@H]2O[C@H]12`: the composite z-score in experiment [1] is 0.792; in experiment [3], 0.516; in experiment [4] it was 0.0194; in experiment [5], -0.32; in experiment [6], -0.157; in [7], -0.273. The composite z-score in [8] is -0.224; in experiment [9], 0.257; in [10], 0.281. In experiment [2], this compound registered a z-score of -4.64.

For the compound `O=C1[C@H]2[C@H]3[C@H](O)[C@H](O)CC(=NO[C@@H]4O[C@H](CO)[C@@H](O)[C@H](O)[C@H]4O)[C@H]3CC[C@H]2C(=O)N1c1cccc(Oc2ccccc2)c1`, the composite z-score was 0.583 in [1]; 0.723 in [3]; -0.0761 in experiment [4]; -0.474 in experiment [5]; -0.168 in experiment [6]; -0.349 in experiment [7]. In addition, the results for the composite z-score in [8], in experiment [9] and in experiment [10] were -0.129, 0.675 and -0.0791, respectively. This compound yielded a z-score in [2] of -0.243.

On to `CON=C1[C@H]2CCn3c(=O)n(-c4ccccc4)c(=O)n3[C@H]2[C@H](O)[C@@H]2O[C@H]12`, for which the composite z-score in [1] is 0.548; in [3] it was 0.661; in experiment [4] it was -0.345; in experiment [5], -0.536; in [6], -0.0445; in experiment [7], -0.138. Moreover, the composite z-score in experiment [8] is -0.158; in experiment [9], -0.501; in experiment [10] it was 0.269. The z-score in experiment [2] is -2.1.

Regarding `CC(CCN1CCCCc2nc(C)c(C)cc21)=NO[C@@H](C)c1cn([C@H](CO)Cc2ccccc2)nn1`, the composite z-score was 0.271 in [1]; 0.813 in [3]; 0.404 in [4]; -0.0345 in [5]; -0.152 in experiment [6]; -0.117 in experiment [7]. Further, the figures for the composite z-score in experiment [8], in experiment [9] and in experiment [10] were -0.397, 0.691 and 0.414, respectively. In experiment [2], the z-score is -0.507.

On to `COC(=O)CC=C[C@@H](C)[C@@H](C=NOC(C)CN1CCCc2nc(C)c(C)cc21)OC` (stereo not given in full), for which the composite z-score was 0.633 in experiment [1]; 0.517 in [3]; 0.539 in [4]; -0.733 in experiment [5]; 0.133 in experiment [6]; -0.223 in [7]. Moreover, the composite z-score was -0.291 in experiment [8], 0.106 in experiment [9] and 1.43 in experiment [10]. In addition, in experiment [2], the z-score was -0.256.

On to `O=c1n(Cc2cc3c(cc2Cl)OCO3)c(=O)n2n1CC[C@@H]1C(=NOC[C@@H](O)COCc3ccco3)[C@H]3O[C@H]3[C@@H](O)[C@@H]12`, for which the composite z-score in experiment [1] was 0.77; in [3], 0.436; in [4], -0.25; in [5], -0.535; in [6], -0.0556; in [7], -0.0709. Moreover, the composite z-score is -0.0544 in [8], 0.469 in [9] and 0.423 in [10]. Moreover, the z-score in experiment [2] is -0.76.

`COc1ccc(O[C@H]2C=C[C@@H](c3ccccc3)O[C@@H]2COC(=O)CCC(C)=NOC[C@@H](O)[C@H]2O[C@@H]3OC(C)(C)O[C@@H]3[C@H]2O)cc1`: the composite z-score was 1.07 in experiment [1]; 0.706 in experiment [3]; -0.166 in experiment [4]; -0.627 in experiment [5]; 0.0001 in [6]; -0.291 in experiment [7]. The composite z-score in experiment [8] is -0.232; in [9], 0.419; in experiment [10] it was 0.0391. Besides, the z-score in experiment [2] is -0.0939.

For `CCOC(=O)[C@H](CC(C)C)NC(=O)CCC1CC(OC(=O)NCCc2ccc(F)cc2)CC2(CCCC(COC(=O)NCC(c3ccccc3)c3ccccc3)O2)O1` (stereo not given in full), the composite z-score is 0.776 in [1]; 0.319 in experiment [3]; 0.479 in [4]; -0.476 in experiment [5]; -0.152 in [6]; -0.214 in experiment [7]. In addition, the composite z-score in experiment [8] was -0.501; in experiment [9], 0.145; in experiment [10] it was 0.71. This compound also came in with a z-score in experiment [2] of 0.612.

In the case of `CC(C)CON=C1C[C@@H](O)[C@@H](O)[C@@H]2[C@@H]3C(=O)N(C[C@@H]4CCCO4)C(=O)[C@@H]3CC[C@@H]12`, the composite z-score in [1] was 0.267; in experiment [3], 0.0128; in experiment [4], -0.333; in [5] it was 0.0901; in experiment [6], -0.173; in experiment [7], -0.123. The figures for the composite z-score in experiment [8], in experiment [9] and in experiment [10] were -0.103, -0.419 and 0.678, respectively. In addition, the z-score in experiment [2] is 0.444.

Regarding `COC(=O)[C@H](C)NC(=O)CCC1CC(OC(=O)NCCc2ccc(F)cc2)CC2(CCCC(COC(=O)NCc3cccc(C(F)(F)F)c3)O2)O1` (stereo not given in full), the composite z-score is 0.518 in experiment [1]; 0.749 in experiment [3]; -0.0669 in [4]; -0.23 in experiment [5]; -0.146 in [6]; -0.59 in experiment [7]. For the same compound, the composite z-score in experiment [8] is -0.302; in experiment [9], 0.322; in experiment [10] it was -0.131. The z-score in experiment [2] was -0.377.

Regarding `O=C1[C@H]2[C@H]3[C@H](O)[C@H](O)CC(=NOCc4ccccc4)[C@@H]3CC[C@H]2C(=O)N1C[C@@H]1CCCO1`, the composite z-score is -0.236 in [1]; 0.316 in experiment [3]; 0.583 in experiment [4]; -0.0696 in experiment [5]; -0.117 in experiment [6]; -0.0553 in experiment [7]. For the same compound, the composite z-score in experiment [8] is -0.158; in experiment [9], -0.126; in experiment [10] it was 0.879. Besides, the z-score in experiment [2] came out at 0.189.

Take `CC(CCC(=O)OC[C@H]1O[C@H](C#Cc2ccccc2)C=C[C@@H]1Oc1ccc(C)cc1)=NO[C@H](C)c1cn([C@H](CO)Cc2ccccc2)nn1`: the composite z-score is 0.53 in experiment [1]; 0.423 in experiment [3]; 0.0827 in experiment [4]; -0.0351 in experiment [5]; -0.0924 in experiment [6]; -0.138 in experiment [7]. In addition, the composite z-score was 0.0169 in experiment [8], -0.166 in [9] and -0.0686 in experiment [10]. Besides, in experiment [2], the z-score was -1.57.

As to `COC(=O)CC=C[C@@H](C)[C@@H](C=NO[C@H](C)c1cn([C@H](CO)Cc2ccccc2)nn1)NS(=O)(=O)c1ccc(C)cc1`, the composite z-score is 0.37 in experiment [1]; 0.483 in experiment [3]; 0.333 in experiment [4]; -0.215 in experiment [5]; -0.152 in [6]; 0.178 in experiment [7]. The figures for the composite z-score in [8], in [9] and in [10] were -0.0196, 1.42 and 1.56, respectively. In [2], this compound returned a z-score of -1.35.

Take `COC(=O)[C@H](C)NC(=O)CCC1CC(OC(=O)NCCc2ccc(F)cc2)CC2(CCCC(COC(=O)NCCC(C)C)O2)O1` (stereo not given in full): the composite z-score was 0.466 in experiment [1]; 0.482 in experiment [3]; 0.0458 in experiment [4]; -0.233 in experiment [5]; -0.119 in experiment [6]; 0.0483 in [7]. Besides, the values for the composite z-score in [8], in experiment [9] and in experiment [10] were -0.254, 0.189 and 1.07, respectively. Moreover, the z-score in experiment [2] was 0.839.
